± gives the standard deviation of the averaged measurements.
What was measured:
DLD1 [1] = experiment: cell viability (CellTiter-Glo) relative to plate median (fraction of plate median); higher = more viable cells; conditions: 5 µM; treatment time 24 h; reporter: 7TFP
Procedure, shortened: (§1)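 Library compounds were added at a final concentration of 5 µM for 24 h to colorectal cancer cells stably transduced with a lentiviral TCF/Wnt firefly luciferase reporter. Reported values are firefly luciferase or CellTiterGlo luminescence, normalised per well to the plate median. Each value averages two independent replicates.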

HCT116 = experiment: as above; conditions: 5 µM; treatment time 24 h; reporter: TCF4/Wnt
Procedure, shortened: as §1

SW480 [2] = experiment: as above; conditions: 5 µM; treatment time 24 h; reporter: 7TFP
Procedure, shortened: as §1

DLD1 [3] = experiment: TCF/Wnt firefly luciferase reporter signal relative to plate median (fraction of plate median); higher = higher Wnt reporter signal; conditions: 5 µM; treatment time 24 h; reporter: 7TFP
Procedure, shortened: as §1

SW480 [4] = experiment: as above; conditions: 5 µM; treatment time 24 h; reporter: 7TFP
Procedure, shortened: as §1

SMILES	cell viability (DLD1 [1])	cell viability (HCT116)	cell viability (SW480 [2])	TCF/Wnt firefly luciferase reporter signal (DLD1 [3])	TCF/Wnt firefly luciferase reporter signal (SW480 [4])
CC(=O)OCC1=C(C(=O)O)N2C(=O)[C@@H](NC(=O)CCC[C@@H](N)C(=O)O)[C@H]2SC1	0.955 ± 0.13	0.906 ± 0.13	0.9165 ± 0.0064	1.175 ± 0.0071	1.09 ± 0.05
NCC(O)c1ccc(O)cc1 (stereo not given)	0.972 ± 0.097	0.923 ± 0.015	0.972 ± 0.011	0.954 ± 0.21	0.943 ± 0.043
Cc1[nH]c2ccccc2c1CN(C)C	1.05 ± 0.014	1.18 ± 0.11	1.085 ± 0.0071	1.07 ± 0.11	1.07 ± 0.057
Nc1ncn[nH]1	0.973 ± 0.067	1.09 ± 0.11	1 ± 0.029	0.957 ± 0.089	0.978 ± 0.012
Nc1ccncc1	1.025 ± 0.0071	1.07 ± 0.028	1 ± 0.1	1.03 ± 0.054	1.13 ± 0.071
N[C@@H]1C[C@H]1c1ccccc1.N[C@H]1C[C@@H]1c1ccccc1	1.02 ± 0.059	0.959 ± 0.0042	0.956 ± 0.033	1.05 ± 0.17	0.892 ± 0.12
CCOC(=O)c1cncn1[C@H](C)c1ccccc1	1.04 ± 0.035	0.987 ± 0.018	0.9905 ± 0.0078	0.965 ± 0.013	0.995 ± 0.022
C=C(C)[C@H]1CN[C@H](C(=O)O)[C@H]1CC(=O)O	0.986 ± 0.035	1.01 ± 0.099	0.97 ± 0.0042	0.923 ± 0.11	0.947 ± 0.047
Cc1cccc(C)c1NC1=NCCCS1	1.04 ± 0.073	1.01 ± 0.036	0.992 ± 0.012	1.07 ± 0.05	1.02 ± 0.083
CN(C)C(=O)Oc1cc(OC(=O)N(C)C)cc(C(O)CNC(C)(C)C)c1 (stereo not given)	0.986 ± 0.021	1 ± 0.024	0.961 ± 0.044	0.911 ± 0.11	1.045 ± 0.0071
CN1C(=O)CCS(=O)(=O)C1c1ccc(Cl)cc1 (stereo not given)	1.01 ± 0.033	1.02 ± 0.014	0.946 ± 0.15	0.984 ± 0.023	1.04 ± 0.093
CC1(C)C2CC(=O)[C@]3(C)C(CC[C@@]4(C)[C@H](c5ccoc5)OC(=O)C5OC543)[C@@]2(C)[C@@H](O)C[C@H]1O (stereo not given in full)	0.996 ± 0.048	1.04 ± 0.057	0.995 ± 0.05	1.01 ± 0.098	1.02 ± 0.054
O=C(O)CF	0.951 ± 0.049	0.968 ± 0.059	1.035 ± 0.0071	1.05 ± 0.014	1.07 ± 0.042
OCC(O)Cc1ccc2c(c1)OCO2 (stereo not given)	1.03 ± 0.095	1.04 ± 0.014	1.02 ± 0.033	0.922 ± 0.091	0.985 ± 0.036
COC1=C[C@@H]2[C@@H]3Cc4ccc(OC)c(O)c4[C@]2(CCN3C)CC1=O	0.973 ± 0.0085	0.925 ± 0.017	0.987 ± 0.033	1.03 ± 0.11	0.997 ± 0.16
COc1cc(OC)c2c(c1)O[C@H](c1ccc(OC)c(OC)c1)[C@@H](O)C2	0.924 ± 0.071	0.955 ± 0.047	0.973 ± 0.096	0.952 ± 0.023	1.01 ± 0.014
CCOP(=S)(OCC)Oc1ccc2c(C)c(Cl)c(=O)oc2c1	0.989 ± 0.044	0.983 ± 0.14	0.9335 ± 0.005	0.928 ± 0.04	0.89 ± 0.012
CC[C@@]1(O)C(=O)OCc2c1cc1n(c2=O)Cc2cc3ccccc3nc2-1	0.91 ± 0.094	0.292 ± 0.067	0.925 ± 0.041	1.01 ± 0.12	0.911 ± 0.016
C[C@H]1C(=O)O[C@@H]2CCN3CC=C(COC(=O)[C@](C)(O)[C@]1(C)O)[C@H]23	1 ± 0.023	1.04 ± 0.09	1.015 ± 0.0071	0.919 ± 0.035	0.998 ± 0.06
CO[C@]12C[C@@H](COC(=O)c3cncc(Br)c3)CN(C)[C@@H]1Cc1cn(C)c3cccc2c13	0.999 ± 0.16	0.976 ± 0.033	0.999 ± 0.03	0.968 ± 0.1	1 ± 0.04

SMILES	cell viability (DLD1 [1])	cell viability (HCT116)	cell viability (SW480 [2])	TCF/Wnt firefly luciferase reporter signal (DLD1 [3])	TCF/Wnt firefly luciferase reporter signal (SW480 [4])
CC1=NCCc2c1[nH]c1cc(O)ccc21	0.971 ± 0.069	1.01 ± 0.11	1.02 ± 0.014	1.02 ± 0.17	0.988 ± 0.031
COc1cc2c(cc1OC)[C@@]13CCN4CC5=CCO[C@H]6CC(=O)N2[C@H]1[C@H]6[C@H]5C[C@H]43	1.06 ± 0.05	1 ± 0.097	1.04 ± 0.035	0.876 ± 0.096	0.974 ± 0.031
NC(=O)c1cc([N+](=O)[O-])cc([N+](=O)[O-])c1	1.01 ± 0.015	1.01 ± 0.093	0.98 ± 0.016	1.06 ± 0.05	0.923 ± 0.14
FC(F)(F)c1cccc(N2CCNCC2)c1	1.04 ± 0.13	1.05 ± 0.086	1.02 ± 0.014	0.943 ± 0.015	1.02 ± 0.045
CNc1ccccc1C(=O)O	0.923 ± 0.12	0.85 ± 0.12	1.004 ± 0.0085	0.931 ± 0.088	1.1 ± 0.078
Cc1ccc(C[N+](C)(C)C)o1	1 ± 0.026	1.025 ± 0.0071	1.02 ± 0.014	0.864 ± 0.012	0.903 ± 0.027
Cc1ncc(CNC(=O)N(CCCl)N=O)c(N)n1	1.02 ± 0.021	0.98 ± 0.0071	1.025 ± 0.0071	1.01 ± 0.03	0.987 ± 0.019
CC(C)(C)NCC(O)c1cc(Cl)c(N)c(Cl)c1 (stereo not given)	1.01 ± 0.024	1.03 ± 0.05	0.922 ± 0.012	0.97 ± 0.038	0.942 ± 0.0071
CCC1(C2=NCCN2)Cc2ccccc2O1 (stereo not given)	0.9965 ± 0.005	1.04 ± 0.021	1.02 ± 0.09	1.015 ± 0.0071	1.04 ± 0.035
COC1=C[C@]23CCCN2CCc2cc4c(cc2[C@@H]3[C@@H]1O)OCO4	0.98 ± 0.14	1.01 ± 0.035	1.01 ± 0.021	0.997 ± 0.32	0.953 ± 0.067
O=c1[nH]c2ccccc2n1C1CCN(CCCC(c2ccc(F)cc2)c2ccc(F)cc2)CC1	0.95 ± 0.013	0.922 ± 0.065	1.01 ± 0.019	1.02 ± 0.014	0.88 ± 0.12
CC1(C)C2CC(=O)[C@]3(C)C(CC[C@@]4(C)[C@H](c5ccoc5)OC(=O)[C@H]5O[C@]543)[C@@]2(C)C(=O)C[C@H]1O (stereo not given in full)	1.015 ± 0.0071	0.988 ± 0.018	1.01 ± 0.071	0.918 ± 0.037	0.965 ± 0.079
CC(C)c1ccc2c(c1O)CC[C@H]1C3=C(CC[C@]21C)C(=O)OC3	1.1 ± 0.042	1.1 ± 0.099	1.09	1.04 ± 0.19	1.06
COc1cc2ccc(=O)oc2c2ccoc12	0.932 ± 0.077	1.01 ± 0.02	0.9355 ± 0.0035	0.968 ± 0.17	0.996 ± 0.063
NC(=O)c1ccc(N)nc1	1.1 ± 0.13	1.1	1.01 ± 0.16	1.01 ± 0.067	0.91 ± 0.037
C=C(C)[C@@H]1CC[C@]2(C(=O)O[C@@H]3O[C@H](CO[C@@H]4O[C@H](CO)[C@@H](O[C@@H]5O[C@@H](C)[C@H](O)[C@@H](O)[C@H]5O)[C@H](O)[C@H]4O)[C@@H](O)[C@H](O)[C@H]3O)CC[C@]3(C)[C@H](C[C@H]4OC(=O)C[C@@H](O)[C@]5(C)[C@@H]4[C@@]3(C)CC[C@H]5C(=C)C)[C@@H]12 [Chiisanoside (5)]	0.873 ± 0.16	0.958 ± 0.074	0.945 ± 0.059	0.817 ± 0.059	0.948 ± 0.12
CCC(C)C(=O)c1c(O)c(C)c2oc3c(C)c(O)c(C(=O)C(C)CC)c(O)c3c2c1O (stereo not given)	0.997 ± 0.033	0.95 ± 0.11	0.998 ± 0.045	0.9565 ± 0.0035	0.9575 ± 0.0092
CCC(=O)O[C@H]1CC[C@H]2[C@@H]3CCC4=CC(=O)CC[C@]4(C)[C@H]3CC[C@]12C	1.02 ± 0.045	0.894 ± 0.06	1 ± 0.012	0.994 ± 0.17	0.99 ± 0.013
COc1cc2c(cc1-c1cc3cc4ccoc4cc3oc1=O)OCO2	0.964 ± 0.03	0.949 ± 0.054	0.93 ± 0.059	0.973 ± 0.017	0.9445 ± 0.0021

Source: the supplement of paper PMC6522484
